This is an account of results in PubChem BioAssay (Tox21).

Unmarked numbers belong to inactive results. The source made the active and inactive calls. Unless noted, calls follow the shape of the dose curve; as a rule, active = well fitted curve in the direction sought with a large enough effect in the repeat runs; inconclusive = weak or mixed curves; inactive = no such curve, though single readings can be large; an effect the other way counts as inactive or inconclusive.

Assay [1] can be described thus: qHTS assay for small molecules that induce genotoxicity in human embryonic kidney cells expressing luciferase-tagged ATAD5 (AID 651632). Also: nearly all actives have a fitted effect of over 15% in size. The procedure, abridged: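 Quantitative HTS in HEK293T expressing luciferase-tagged ATAD5, whose levels rise upon DNA damage. Exposure ran 16 hr at 37C and 5% CO2, with luminescence read 30 min after Amplite addition at room temperature.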
For orientation: Quantitative high-throughput screening tests each substance at several concentrations.

Assay [2] can be described thus: qHTS assay for small molecule disruptors of the mitochondrial membrane potential - cell viability (AID 720634; calls by dose curve;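 also: human HepG2 liver cancer cells; nearly all actives have a fitted effect of over 20% in size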). The procedure, abridged:
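ATP-based luminescent viability readout (CellTiter-Glo, 30 min, room temperature) in HepG2 cells multiplexed with the m-MPI membrane potential dye; compound exposure lasted 1 hr at 37 C.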

Assay [3] is described as follows: qHTS assay to test for compound auto fluorescence at 590 nm (red) in HepG2 cells (AID 720674). In outline: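 Compound auto-fluorescence is scored relative to Rose Bengal sodium, measured at 540/590 nm in live HepG2 cultures after 1 hr compound contact (37 C, 5% CO2).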
Assay [4] in a line: qHTS assay to test for compound auto fluorescence at 535 nm (green) in HepG2 cells (AID 720675).
Assay [5] is described as follows: qHTS assay to test for compound auto fluorescence at 460 nm (blue) in HEK293 cells (AID 720678). In outline:
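Auto fluorescence in the blue band was quantified as triamterene equivalency. HEK293 cells were seeded at 2,000/well, dosed after a 4-5 hr attachment, and kept overnight at 37C before the 405/460 nm reading.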

The nature of assay [6]: qHTS assay to test for compound auto fluorescence at 590 nm (red) in HEK293 cells (AID 720679). In outline:
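Autofluorescence equivalency to Rose Bengal sodium, 540/590nm, in HEK293 cells exposed overnight to 23 nL compound per well.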

Assay [7] can be described thus: qHTS assay to test for compound auto fluorescence at 535 nm (green) in HEK293 cells (AID 720680).
Assay [8] in a line: qHTS assay to test for compound auto fluorescence at 460 nm (blue) in HEK293 cell free culture (AID 720681). In outline: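 Test compounds were pinned into cell-free culture medium (DMEM with 10% FBS) and fluorescence was read directly at Ex/Em 405/460 nm. Signals were expressed as fluorescence equivalents of triamterene, with DMSO vehicle as control.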
Assay [9] in a line: qHTS assay to test for compound auto fluorescence at 535 nm (green) in HEK293 cell free culture (AID 720682). The procedure, abridged: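 Cell-free medium (DMEM, 10% FBS) receives compound or DMSO by pintool. Plate read directly at Ex 485/Em 535 nm. Signal converted to fluorescein equivalency.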
The nature of assay [10]: qHTS assay to test for compound auto fluorescence at 590 nm (red) in HEK293 cell free culture (AID 720683). The procedure, abridged: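 Tox21 10K library compounds were pinned into cell-free DMEM with 10% FBS and fluorescence was read at excitation 540 nm. Activity is expressed as Rose Bengal sodium equivalency.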
Assay [11] in a line: qHTS assay to test for compound auto fluorescence at 590 nm (red) in HepG2 cell free culture (AID 720684). The procedure, abridged: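 Ex 540 / Em 590 nm read of compound in cell-free MEM (10% FBS). Rose Bengal sodium reference.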
The nature of assay [12]: qHTS assay to test for compound auto fluorescence at 460 nm (blue) in HepG2 cell free culture (AID 720685). In outline: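 Cell-free plates of MEM plus 10% FBS received 23 nL compound or DMSO vehicle; blue-channel (405/460 nm) intensity scored against triamterene as reference fluorophore.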
Assay [13] is described as follows: qHTS assay to test for compound auto fluorescence at 535 nm (green) in HepG2 cell free culture (AID 720686).
The nature of assay [14]: qHTS assay to test for compound auto fluorescence at 460 nm (blue) in HepG2 cells (AID 720687). The procedure, abridged:
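Cells (2,000/well in MEM with 10% FBS) attached overnight at 37 C, then were exposed to compound or DMSO for 1 hr at 37 C, 5% CO2. Fluorescence read at Ex/Em 405/460 nm, expressed as triamterene-equivalent signal.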

Assay [15] has as its target Glucocorticoid receptor (Homo sapiens) (UniProt P04150). Kind of assay: qHTS assay to identify small molecule agonists of the glucocorticoid receptor (GR) signaling pathway (AID 720691; active = well fitted activation curve with a large enough effect in the signal ratio in the repeat runs, not every such curve was filed as active; inconclusive = weak or mixed curves, or effect the other way; inactive = no such curve, though single readings can be large or run the other way; the % refers to the signal ratio; also: potency is read from the fitted curve at half-maximal effect). Conditions: GR-bla HeLa, beta-lactamase reporter ratio, 18 h; activation: at 62.4 µM (top of the series) unless noted. The procedure, abridged:
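Cells: GR-bla HeLa, endogenous GR with stably integrated GRE-beta-lactamase reporter. Treatment 18 h, 37 C, compounds delivered in DMSO. Detection via LiveBLAzer B/G FRET substrate, 2 h RT, fluorescence intensity.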

Assay [16] can be described thus: qHTS assay for small molecules that induce genotoxicity in human embryonic kidney cells expressing luciferase-tagged ATAD5 - cell viability (AID 651634; calls by dose curve; also: nearly all actives have a fitted effect of over 25% in size). In outline:
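After 15.5 hr incubation with compound at 37C, 5% CO2, HEK293T ATAD5-luciferase cells received CellTiter-Fluor reagent; fluorescence intensity was quantified following 30 min at 37C.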

The nature of assay [17]: qHTS assay for small molecule disruptors of the mitochondrial membrane potential (AID 720635). Also: potency is read from the fitted curve at half-maximal effect. In outline: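 HepG2 cells (2,000/well) attached overnight at 37C, then took compound for 1 hr at 37C, 5% CO2. Mito-MPS dye was added for 30 min; fluorescence was read at 490/535 nm (monomers) and 540/590 nm (aggregates).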
In assay [18] the target is Glucocorticoid receptor (Homo sapiens) (UniProt P04150). The assay can be described thus: qHTS assay to identify small molecule antagonists of the glucocorticoid receptor (GR) signaling pathway (AID 720692; active = well fitted inhibition curve with a large enough effect in the signal ratio in the repeat runs, not every such curve was filed as active; inconclusive = weak or mixed curves, or effect the other way; inactive = no such curve, though single readings can be large or run the other way; the % refers to the signal ratio). In outline: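 Quantitative HTS in antagonist format: HeLa cells expressing endogenous GR and a stably integrated GRE-bla reporter, stimulated with 5 nM dexamethasone (final) alongside test compounds for 18 h.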
Glucocorticoid receptor (Homo sapiens), sequence (P04150 whole entry, looked up): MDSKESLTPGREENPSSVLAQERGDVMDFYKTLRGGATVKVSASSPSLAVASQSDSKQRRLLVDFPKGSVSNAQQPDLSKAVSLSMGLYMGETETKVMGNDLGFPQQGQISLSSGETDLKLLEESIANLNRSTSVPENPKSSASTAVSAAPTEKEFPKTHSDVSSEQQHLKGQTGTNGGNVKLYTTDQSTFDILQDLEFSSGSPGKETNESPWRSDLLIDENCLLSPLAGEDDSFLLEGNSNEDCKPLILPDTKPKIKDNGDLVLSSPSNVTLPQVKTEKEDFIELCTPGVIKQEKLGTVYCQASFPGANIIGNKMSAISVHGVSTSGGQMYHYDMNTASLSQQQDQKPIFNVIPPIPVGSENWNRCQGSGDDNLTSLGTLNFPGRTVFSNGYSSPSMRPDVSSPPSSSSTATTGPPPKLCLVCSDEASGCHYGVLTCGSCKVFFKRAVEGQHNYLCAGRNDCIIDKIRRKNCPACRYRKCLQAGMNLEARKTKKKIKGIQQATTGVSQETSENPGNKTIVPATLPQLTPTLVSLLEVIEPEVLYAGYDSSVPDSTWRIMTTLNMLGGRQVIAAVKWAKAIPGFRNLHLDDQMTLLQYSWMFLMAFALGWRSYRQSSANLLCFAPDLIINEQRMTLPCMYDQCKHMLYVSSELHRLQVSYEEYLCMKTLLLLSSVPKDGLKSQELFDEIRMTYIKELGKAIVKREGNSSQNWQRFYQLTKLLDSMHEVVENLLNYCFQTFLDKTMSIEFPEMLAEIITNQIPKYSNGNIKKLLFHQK
% is scaled to controls: 0 for no effect and ±100 for the full control effect.

In the case of `Clc1ccc2c(c1)CCc1cccnc1C2=C1CCNCC1`, the Potency entry in assay [1], in assay [2], in [3], in assay [4], in [6] and in assay [10] was “inactive” throughout. In addition, the Potency entry in assay [11], in [13] and in assay [15] was “inactive” each time. Besides, the result in [5], in assay [7], in [8], in assay [9], in assay [12] and in [14] was inactive.

On to `O=C(O)c1ccc(-n2nc(-c3ccccc3O)nc2-c2ccccc2O)cc1`, for which the Potency result in assay [1], in assay [2], in assay [3], in assay [4], in assay [6] and in assay [10] was “inactive” throughout. Also, the Potency entry in assay [11] and in assay [13] was “inactive” each time. The molecule was classed as inactive in assay [5], in assay [7], in assay [8], in assay [9], in [12] and in assay [14].

On to `CC(CSC(=O)c1ccccc1)C(=O)N1C[C@@H](Sc2ccccc2)C[C@H]1C(=O)O` (stereo not given in full), for which the Potency result in assay [1], in assay [16], in assay [2], in assay [17], in assay [6] and in [10] was “inactive” in each case. The Potency entry in [11], in [13], in [15] and in assay [18] was “inactive” each time. Moreover, the call in assay [7], in assay [8], in assay [9], in assay [12] and in assay [14] was inactive.

Regarding `CCCCCCCCCCO[C@@H]1O[C@H](CO)[C@@H](O)[C@H](O)[C@H]1O`, the Potency entry in assay [1], in assay [16], in assay [4], in assay [6], in assay [10] and in assay [11] was “inactive” each time. Also, the Potency result in [13] is “inactive”. In addition, the molecule was classed as inactive in assay [5], in assay [7], in [12] and in assay [14].

Take `C#Cc1cccc(Nc2ncnc3cc(OCCOC)c(OCCOC)cc23)c1`: the Potency entry in assay [1], in assay [2], in [3], in assay [4], in [6] and in assay [10] was “inactive” each time. Moreover, the Potency entry in assay [11] and in assay [13] was “inactive” each time. The result in assay [5], in [7], in [8], in [9] and in assay [14] was inactive. Moreover, the Potency in [15] is 26.8 µM [inconclusive] (active).

Regarding `CC(C)(COC(=O)c1ccccc1)COC(=O)c1ccccc1`, the Potency entry in assay [1], in assay [16], in assay [2], in assay [3], in [4] and in assay [6] was “inactive” throughout. Also, the Potency entry in assay [10], in assay [11], in [13] and in assay [15] was “inactive” in each case. Moreover, the outcome in [5], in assay [7], in [8], in [9], in assay [12] and in [14] was inactive.

Take `CC(C)(CO)[N+](=O)[O-]`: the Potency entry in [1], in assay [16], in [3], in assay [10], in assay [11] and in assay [13] was “inactive” each time. The Potency result in [15] and in assay [18] was “inactive” throughout. Besides, the result in assay [5], in [7], in assay [8], in assay [12] and in assay [14] was inactive.

As to `O=C1CCCCCCCCCCCC(=O)OCCO1`, the Potency result in assay [1], in [16], in assay [2], in [4], in assay [6] and in assay [11] was “inactive” throughout. Further, the Potency result in [13] and in assay [15] was “inactive” each time. Further, the outcome in [5], in assay [7], in [9], in [12] and in assay [14] was inactive.

For the molecule `CCCCNc1ccc(C(=O)OCCOCCOCCOCCOCCOCCOCCOCCOCCOC)cc1`, the Potency entry in [1], in [16], in assay [2] and in assay [15] was “inactive” each time. In addition, the Potency in assay [17] is 3.2 µM (active). The fluorescence, relative to Rose Bengal in assay [3] is -0.666% [at 18.6 µM]. The fluorescence, % of fluorescein control in assay [4] is -0.0335% [at 18.6 µM]; in [13], -0.018% [at 18.6 µM]. Moreover, in assay [5], the fluorescence, % of triamterene is -0.29% [at 18.6 µM]. Moreover, the fluorescence, % of fluorescent control in assay [6] was 0.183% [at 18.6 µM]; in assay [8], -0.35% [at 18.6 µM]; in [10] it was -0.482% [at 18.6 µM]; in assay [12] it was -0.106% [at 18.6 µM]; in assay [14], -0.0219% [at 18.6 µM]. Also, the fluorescence, % of fluorescein in assay [7] is -0.0088% [at 18.6 µM]. Further, the fluorescence, % of Rose Bengal in assay [11] was -0.448% [at 18.6 µM].

Regarding `CCCCCCCCCCCCCCCCCCOS(=O)(=O)O`, the Potency entry in [1], in assay [16], in assay [2], in assay [4], in [6] and in assay [10] was “inactive” throughout. Moreover, the Potency entry in [11], in assay [13] and in assay [15] was “inactive” each time. Further, the outcome in assay [5], in assay [7], in assay [8], in assay [9], in [12] and in [14] was inactive.

As for `CC(C)O.CC(C)O.CCOC(=O)/C=C(\C)O.CCOC(=O)/C=C(\C)O.[Ti]`, the Potency entry in assay [16], in [2], in assay [3], in assay [4], in [6] and in assay [11] was “inactive” each time. The Potency entry in assay [13] is “inactive”. Besides, the result in assay [5], in assay [7], in assay [8], in [9], in assay [12] and in assay [14] was inactive.

Turning to `CNCCCCOc1ccccc1Cc1ccccc1`, the Potency result in assay [1], in assay [16], in assay [3], in [4], in assay [6] and in assay [10] was “inactive” in each case. In addition, the Potency entry in assay [11], in [13] and in [15] was “inactive” each time. Also, the molecule was called inactive in assay [5], in [7], in assay [8], in assay [9], in [12] and in assay [14].

On to `CCCCCCCCCCCCCCOS(=O)(=O)O`, for which the Potency result in [1], in assay [16], in assay [2], in assay [4], in assay [10] and in assay [11] was “inactive” each time. The Potency entry in assay [13] and in assay [18] was “inactive” in each case. Further, the molecule was classed as inactive in assay [5], in assay [7], in assay [8], in [9], in assay [12] and in assay [14].

`COc1cc(Cl)c(OC)cc1N`: the Potency entry in [16], in assay [2], in assay [3], in [4], in assay [6] and in assay [10] was “inactive” throughout. In addition, the Potency entry in assay [11], in assay [13] and in assay [15] was “inactive” throughout. Moreover, the call in assay [5], in [7], in [9], in assay [12] and in [14] was inactive.

As for `O=C(Nc1ccccc1)c1ccccc1O`, the Potency entry in [1], in [16], in assay [3], in assay [4], in assay [6] and in [11] was “inactive” each time. Moreover, the Potency result in assay [13] and in assay [15] was “inactive” each time. In addition, the Potency in assay [17] was 2.43 µM (active). Also, the result in [5], in assay [7], in assay [8], in assay [9], in assay [12] and in [14] was inactive.

For the molecule `COc1cccc(N(C)C(=S)Oc2ccc3c(c2)CCCC3)n1`, the Potency entry in assay [16], in [4], in [6], in assay [10], in [11] and in assay [13] was “inactive” each time. In assay [17], the Potency was 29.8 µM (active). The result in [5], in assay [7], in assay [9], in [12] and in assay [14] was inactive.
